Here are results for 15 compounds from PubChem BioAssay (NCATS).

Inconclusive results are not listed. The source made the active and inactive calls. Calls follow the shape of the dose curve; as a rule, active = well fitted inhibition curve with a large enough effect; inconclusive = small, poorly fitted or top-dose-only effect; inactive = flat fitted curve, though single readings scatter.
% is scaled to controls: 0 for no effect and ±100 for the full control effect.

Calcium and integrin-binding protein 1 (Homo sapiens), sequence (Q99828 whole entry, looked up): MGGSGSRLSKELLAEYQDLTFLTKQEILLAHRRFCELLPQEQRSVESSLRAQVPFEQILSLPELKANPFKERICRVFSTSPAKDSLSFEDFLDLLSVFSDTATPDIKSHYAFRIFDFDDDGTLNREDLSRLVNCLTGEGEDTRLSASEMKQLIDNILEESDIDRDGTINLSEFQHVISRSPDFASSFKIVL

The assay deals with Calcium and integrin-binding protein 1 (Homo sapiens) (UniProt Q99828). In words: Primary qHTS for Identification of Calcium Integrin Binding Protein 1 (CIB1) Competitor (AID 1508620). Also: top concentration of the series differs between compounds. As to conditions: CIB1-GST / FITC-alphaIIb peptide fluorescence polarization; series mostly up to 57.7 µM; activity change, negative = inhibition: at the top concentration. An outline of the steps:
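Fluorescence polarization competition: GST-tagged CIB1 (1 uM final) preincubated with compound 15 min at room temperature, then FITC-labelled alphaIIb peptide (100 nM final) added. After 15 min at room temperature, polarization read at Ex 480/Em 540.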
In the case of `NC(=O)N1CCC(CC(=O)N2CCC([C@H]3c4ncc(Br)cc4CCc4cc(Cl)cc(Br)c43)CC2)CC1`, the “activity change, negative = inhibition” value is -1.76% (inactive).

Regarding `CCCCCCCN(CC)CCCC(O)c1ccc(NS(C)(=O)=O)cc1` (stereo not given), the “activity change, negative = inhibition” value is 0.286% (inactive).

Regarding `CC(=O)NC(CS)C(=O)O` (stereo not given), the “activity change, negative = inhibition” value is 0.386% (inactive).

Turning to `COc1ccc(C=Cc2cc(OC)c(OC)c(OC)c2)cc1NC(=O)[C@H](N)CO`, the “activity change, negative = inhibition” value was -0.782% (inactive).

On to `Cc1ccc(O)c(C(CCN(C(C)C)C(C)C)c2ccccc2)c1` (stereo not given), for which the “activity change, negative = inhibition” value was -0.202% (inactive).

`CC(C)[C@H](CO)Nc1nc(Nc2cccc(Cl)c2)c2ncn(C(C)C)c2n1`: the “activity change, negative = inhibition” value was -0.34% (inactive).

`C[C@H](CCC(=O)O)[C@H]1CCC2C3C[C@H](O)[C@@H]4C[C@H](O)CC[C@]4(C)C3CC[C@@]21C` (stereo not given in full): the “activity change, negative = inhibition” value was -3.55% (inactive).

With `CCOC(=O)C1=C(C)NC(=S)NC1c1cccc(O)c1` (stereo not given), the “activity change, negative = inhibition” value was -7.46% (inactive).

Turning to `COc1cc2c(cc1OC)[C@@H]1C(=O)c3ccc4c(c3O[C@@H]1CO2)C=CC(C)(C)O4`, the “activity change, negative = inhibition” value is -4.29% (inactive).

As for `CC(C)C[C@H](NC(=O)CNC(=O)c1cc(Cl)ccc1Cl)B1OC(=O)CC(CC(=O)O)(C(=O)O)O1` (stereo not given in full), the “activity change, negative = inhibition” value was 0.209% (inactive).

For the compound `O=C1NCCc2[nH]c(-c3ccncc3)cc21`, the “activity change, negative = inhibition” value is 3.28% (inactive).

Consider `Nc1nc2c(c(=O)[nH]1)N(C=O)[C@H](CNc1ccc(C(=O)N[C@@H](CCC(=O)O)C(=O)O)cc1)CN2`, for which the “activity change, negative = inhibition” value is -0.441% (inactive).

With `NC(=O)Nc1cc(-c2ccc(CN3CCOCC3)cc2)sc1C(N)=O`, the “activity change, negative = inhibition” value was 1.29% (inactive).

In the case of `CCCCOc1ccc(C(=O)Nc2ccc(F)cc2F)cc1`, the Potency result was “inactive”.

As to `CC(=O)O[C@H]1C[C@@H]2CC[C@H]3[C@H]4C[C@H]([N+]5(C)CCCCC5)[C@@H](OC(C)=O)[C@@]4(C)CC[C@@H]3[C@@]2(C)C[C@H]1[N+]1(C)CCCCC1`, the “activity change, negative = inhibition” value was -2.1% (inactive).
